# From PubChem BioAssay (NCI)
# Where “and” joins values, the source holds several entries; their conditions need not be identical. Equal values may be shown once. This is part of a sample that, as a whole, favours compounds with a hit. Of some 79,000 tested, about 15% had one in any assay. A structure can be active in one record and inactive in another. Calls of active or inactive are those of the source. Rule as the data show it: active = growth inhibition above about 70%; inactive = the rest.
# Columns and labels:
# [1] = NCI Yeast Anticancer Drug Screen. Data for the rad50 strain (AID 155);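 also: 0% = growth of vehicle-only cultures of the same strain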; details: S. cerevisiae rad50 strain growth inhibition, stronger effect = higher value
# Summary of the method: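 A DNA repair-deficient yeast mutant serves as the test organism; compound-induced growth inhibition is calculated against vehicle-treated cells.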
# [2] = NCI Yeast Anticancer Drug Screen. Data for the mec2-1 strain (AID 157); details: S. cerevisiae mec2-1 strain, stronger effect = higher value
# Summary of the method: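 Vehicle-treated cultures served as reference for growth inhibition of compound-exposed mec2-1 yeast.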
# [3] = NCI Yeast Anticancer Drug Screen. Data for the sgs1 mgt1 strain (AID 161);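 also: 0% = growth of cultures given vehicle only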; details: S. cerevisiae sgs1 mgt1 strain, stronger effect = higher value
# Summary of the method: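 Genetically altered yeast, compound exposure, growth inhibition relative to vehicle.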
# [4] = NCI Yeast Anticancer Drug Screen. Data for the cln2 rad14 strain (AID 165);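 also: 0% = growth equal to vehicle treated cultures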; details: S. cerevisiae cln2 rad14 strain, stronger effect = higher value
# Summary of the method: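 Each compound was tested on cln2 rad14 yeast. Inhibition of growth was calculated against vehicle-exposed controls.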
# [5] = NCI Yeast Anticancer Drug Screen. Data for the bub3 strain (AID 167); details: S. cerevisiae bub3 mutant strain, stronger effect = higher value
# Summary of the method: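 Inhibition values come from growth of compound-treated mutant yeast normalised to vehicle-treated controls.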
# [6] = NCI Yeast Anticancer Drug Screen. Data for the mlh1 rad18 strain (AID 175); details: S. cerevisiae mlh1 rad18 strain growth inhibition, stronger effect = higher value
# Summary of the method: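 Vehicle-treated cultures served as the reference for growth inhibition in a yeast strain carrying DNA damage repair alterations exposed to each compound.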
# [7] = at 5.0 µM (retest, dose inferred, filed as 0.5)
# [8] = at 50.0 µM (retest, dose inferred, filed as 5.0)
SMILES,"growth inhibition [1, 7]","growth inhibition [1, 8]",growth inhibition ([1]; at 50.0 µM),"growth inhibition [2, 7]","growth inhibition [2, 8]",growth inhibition ([2]; at 50.0 µM),"growth inhibition [3, 7]","growth inhibition [3, 8]",growth inhibition ([3]; at 50.0 µM),"growth inhibition [4, 7]","growth inhibition [4, 8]",growth inhibition ([4]; at 50.0 µM),"growth inhibition [5, 7]","growth inhibition [5, 8]",growth inhibition ([5]; at 50.0 µM),"growth inhibition [6, 7]","growth inhibition [6, 8]",growth inhibition ([6]; at 50.0 µM)
CCOP(=O)(OCC)Oc1ccc([N+](=O)[O-])cc1,8% (inactive),-5% (inactive),0.55% (inactive),-10% (inactive),-13% (inactive),2.65% (inactive),12% (inactive),16% (inactive),-7% (inactive),6% (inactive),7% (inactive),38.7% (inactive),-4% (inactive),14% (inactive),9.8% (inactive),13% (inactive),4% (inactive),3.55% (inactive)
Cc1ccc(S(=O)(=O)OC2CCC3C4CC=C5CC(SC(=N)N)CCC5(C)C4CCC23C)cc1 (centres undefined),67% (inactive),82% (active),47.9% (inactive),37% (inactive),28% (inactive),29.6% (inactive),96% (active),95% (active),94.1% (active),4% (inactive),6% (inactive),3% (inactive),51% (inactive),36% (inactive),26.1% (inactive),51% (inactive),44% (inactive),66.3% (inactive)
CCOc1ccc(/C=C/[N+](=O)[O-])cc1[N+](=O)[O-],11% (inactive),98% (active),95.6% (active),7% (inactive),99% (active),99.6% (active),9% (inactive),99% (active),99.5% (active),16% (inactive),99% (active),99% (active),9% (inactive),99% (active),99.3% (active),12% (inactive),99% (active),99.3% (active)
c1ccc(CCNCc2ccccc2)cc1,-2% (inactive),3% (inactive),-2.35% (inactive) and 6.05% (inactive),-2% (inactive),2% (inactive),6.45% (inactive) and 3.8% (inactive),-4% (inactive),0% (inactive),-7.05% (inactive) and -3.9% (inactive),0% (inactive),4% (inactive),54% (inactive) and -3.45% (inactive),5% (inactive),4% (inactive),-7.5% (inactive) and 16.1% (inactive),3% (inactive),6% (inactive),0.4% (inactive) and 3.2% (inactive)
O=C1N[C@@H]2C(=C[C@H](O)[C@@H](O)[C@H]2O)c2cc3c(c(O)c21)OCO3,41% (inactive),82% (active),3.8% (inactive),41% (inactive),82% (active),-19% (inactive),53% (inactive),84% (active),18.1% (inactive),60% (inactive),83% (active),0.2% (inactive),53% (inactive),78% (active),-3.1% (inactive),41% (inactive),84% (active),6.3% (inactive)
N#CC(=C=N)N=C(F)C(C#N)=C(C#N)C#N,-1% (inactive),68% (inactive),87% (active),-2% (inactive),88% (active),82.6% (active),13% (inactive),86% (active),73.2% (active),7% (inactive),94% (active),90.3% (active),6% (inactive),77% (active),86.8% (active),25% (inactive),93% (active),94.8% (active)
O=C1CCC[N]1[Hg][N]1CCCC1=O,44% (inactive),46% (inactive),93.2% (active),40% (inactive),51% (inactive),94.6% (active),99% (active),99% (active),94.2% (active),66% (inactive),97% (active),92% (active),99% (active),98% (active),93.8% (active),33% (inactive),51% (inactive),92.8% (active)
c1ccc(C(C(=Nc2ccc(Cc3ccc(N=C(C(c4ccccc4)c4ccccc4)N4CC4)cc3)cc2)N2CC2)c2ccccc2)cc1,5% (inactive),86% (active),85.6% (active),42% (inactive),59% (inactive),92.5% (active),5% (inactive),70% (active),94.1% (active),8% (inactive),62% (inactive),77.2% (active),5% (inactive),87% (active),85.8% (active),11% (inactive),71% (active),91.7% (active)
C1CN([PH+](N2CC2)N2CC2)CCO1.C1CN([PH+](N2CC2)N2CC2)CCO1.[I][Pt][I],0% (inactive),9% (inactive),36.8% (inactive),2% (inactive),5% (inactive),23.7% (inactive),1% (inactive),5% (inactive),52.2% (inactive),4% (inactive),1% (inactive),17.9% (inactive),1% (inactive),15% (inactive),96.5% (active),1% (inactive),7% (inactive),6.4% (inactive)
N=C(N)SCc1ccc(Cl)c2ccccc12 (tested in a mixture with another compound),12% (inactive) and 8% (inactive),94% (active) and 60% (inactive),98.8% (active) and 90% (active),1% (inactive) and -15% (inactive),58% (inactive) and 35% (inactive),98.6% (active) and 89.5% (active),-6% (inactive) and -9% (inactive),93% (active) and 51% (inactive),98.5% (active) and 92.5% (active),-40% (inactive) and -1% (inactive),94% (active) and 38% (inactive),94.8% (active) and 57% (inactive),-21% (inactive) and -5% (inactive),72% (active) and 66% (inactive),98.2% (active) and 92.8% (active),2% (inactive) and -3% (inactive),91% (active) and 88% (active),98.7% (active) and 96% (active)
NC(C(=O)O)c1ccccc1Cl (centres undefined),-161% (inactive),-142% (inactive),21% (inactive),-51% (inactive),-48% (inactive),1.65% (inactive),-64% (inactive),-57% (inactive),-2.5% (inactive),-61% (inactive),-56% (inactive),73.1% (active),-68% (inactive),-69% (inactive),-3.55% (inactive),-147% (inactive),-106% (inactive),13.9% (inactive)
Cc1cc[n+](C2=C(Nc3cc(C)cc(C)c3)C(=O)c3ccccc3C2=O)cc1,-3% (inactive),9% (inactive),24.9% (inactive),-2% (inactive),11% (inactive),28.5% (inactive),-1% (inactive),16% (inactive),9.5% (inactive),-9% (inactive),1% (inactive),6.75% (inactive),1% (inactive),45% (inactive),16% (inactive),-3% (inactive),15% (inactive),51.8% (inactive)
CCOP(=O)(Cc1cccc2ccccc12)OCC,5% (inactive),13% (inactive),4.65% (inactive),5% (inactive),-6% (inactive),-7.95% (inactive),4% (inactive),17% (inactive),13.4% (inactive),2% (inactive),14% (inactive),2.1% (inactive),14% (inactive),2% (inactive),19.9% (inactive),17% (inactive),29% (inactive),-3.35% (inactive)
CC1(C)N([O-])[N+](=O)C1(C)Br (centres undefined),23% (inactive),15% (inactive),-2.45% (inactive),19% (inactive),13% (inactive),-10.3% (inactive),21% (inactive),24% (inactive),-20.2% (inactive),12% (inactive),24% (inactive),19.5% (inactive),19% (inactive),20% (inactive),5.55% (inactive),20% (inactive),15% (inactive),11.4% (inactive)
CC1([CH2][Hg][I])CS(=O)(=O)CC(C)([CH2][Hg][I])O1 (centres undefined),99% (active),98% (active),95.7% (active),100% (active),99% (active),98% (active),100% (active),99% (active),97.3% (active),99% (active),98% (active),96% (active),100% (active),99% (active),97.8% (active),99% (active),98% (active),96.2% (active)
CCOP(=O)(OCC)/C(C#N)=C/c1cccc(Cl)c1,1% (inactive),94% (active),90.5% (active),-1% (inactive),96% (active),91.8% (active),5% (inactive),94% (active),90.8% (active),14% (inactive),94% (active),88.2% (active),-6% (inactive),96% (active),89.8% (active),6% (inactive),96% (active),89.3% (active)
N=P(c1ccccc1)(c1ccccc1)c1ccccc1.[O]=[Cr](=[O])([OH])[O][Cr](=[O])(=[O])[OH],9% (inactive),80% (active),71.3% (active),5% (inactive),76% (active),26.4% (inactive),16% (inactive),91% (active),37.3% (inactive),-4% (inactive),50% (inactive),8.95% (inactive),-4% (inactive),81% (active),11.2% (inactive),4% (inactive),57% (inactive),53.2% (inactive)
CCCNC(=O)Nc1ccc2c(c1)Cc1cc(N(CCCl)CCCl)ccc1-2,2% (inactive),32% (inactive),39.1% (inactive),0% (inactive),16% (inactive),23.1% (inactive),-4% (inactive),73% (active),37.3% (inactive),3% (inactive),-1% (inactive),24.9% (inactive),6% (inactive),86% (active),76.5% (active),3% (inactive),52% (inactive),31.2% (inactive)
